Data reported in PubChem BioAssay (EPA / NIEHS).
Records with an inconclusive call do not appear. The source made the active and inactive calls. Rule for the calls: active = hit-call score of the fitted dose curve at least 0.9, where 1 is the maximum; inconclusive = response in the unintended direction; inactive = score below 0.9.

Tests used:
[1] = system: frog Estrogen Receptor (ESR1), gene 398734; assay: ATG_frER1_XSP1: Attagene TRANS-FACTORIAL Multi-Species (XSP1) HepG2 Assay for frog Estrogen Receptor (ESR1) (AID 2283777)
In short: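 HepG2 cells transiently transfected with frog ER–GAL4 chimera and GAL4-UAS reporter, with 3 nM 6-alpha-fluorotestosterone present; 24 h dosing, reporter mRNA quantified by RT-PCR and capillary electrophoresis, gain of signal versus DMSO.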

[2] = system: zebrafish Estrogen Receptor (ESR2A), gene 317734; assay: ATG_zfER2a_XSP1: Attagene TRANS-FACTORIAL Multi-Species (XSP1) HepG2 Assay for zebrafish Estrogen Receptor (ESR2A) (AID 2283778)
In short: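 HepG2 cells transiently transfected with GAL4-UAS reporter units driven by a zebrafish ESR2A–Gal4 chimera; 24 h compound exposure with 3 nM 6-alpha-fluorotestosterone present. Reporter mRNA measured by RT-PCR with fluorescent capillary electrophoresis, fitted positive versus DMSO.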

[3] = target: chicken Estrogen Receptor (ESR1), ESR1 (gene 396099) (UniProt P06212); assay: ATG_chERa_XSP1: Attagene TRANS-FACTORIAL Multi-Species (XSP1) HepG2 Assay for chicken Estrogen Receptor (ESR1) (AID 2283779)
In short: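 HepG2 cells transiently transfected with GAL4-UAS reporter units for chimeric chicken ERα-Gal4, dosed 24 h with 3 nM 6-alpha-fluorotestosterone present. Reporter mRNA by RT-PCR and capillary electrophoresis; gain-of-signal fit versus DMSO.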

[4] = system: turtle Estrogen Receptor (ESR1), gene 101933533; assay: ATG_trERa_XSP1: Attagene TRANS-FACTORIAL Multi-Species (XSP1) HepG2 Assay for turtle Estrogen Receptor (ESR1) (AID 2283781)
In short: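 Turtle ERa as a GAL4 chimera in transiently transfected HepG2 cells; reporter mRNA quantified 24 h after dosing by RT-PCR and capillary electrophoresis. 3 nM 6-alpha-fluorotestosterone present; gain of signal versus DMSO.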

[5] = target: Estrogen receptor (Homo sapiens) (UniProt P03372); assay: ATG_hERa_XSP1: Attagene TRANS-FACTORIAL Multi-Species (XSP1) HepG2 Assay for human Estrogen Receptor (ESR1) (AID 2283780)
In short: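 HepG2 cells transiently transfected with GAL4-UAS reporter units and chimeric NR-Gal4 constructs; 24 h after dosing, reporter mRNA quantified by RT-PCR and capillary electrophoresis. Medium contained 3 nM 6-alpha-fluorotestosterone; activity fitted as gain-of-signal versus DMSO.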

[6] = system: turtle Androgen Receptor (AR), gene 101947425; assay: ATG_trAR_XSP1: Attagene TRANS-FACTORIAL Multi-Species (XSP1) HepG2 Assay for turtle Androgen Receptor (AR) (AID 2283786)
Protocol: ATG_XSP1_multi-species_TRANS is a cell-based, multiplexed assay created by modifying the existing Attagene TRANS-FACTORIAL system to include a panel of nuclear receptors from some or all the following species: human (Homo sapiens), mouse (Mus musculus), frog (Xenopus laevis), zebrafish (Danio rerio), chicken (Gallus gallus), and turtle (Chrysemys picta). The ECOTOX-FACTORIAL format uses HepG2, a human liver cell line, with measurements taken at 24 hours after chemical dosing in a 24-well plate. Xsp1 included 3 nM 6-alpha-fluorotestosterone to partially stimulate the androgen receptor.ATG_trAR_XSP1 is one of 29 assay components measured or calculated from the ATG_XSP1_multi-species_TRANS assay. It is designed to make measurements of mRNA induction, a form of inducible reporter, as detected with fluorescence intensity signals by Reverse transcription polymerase chain reaction (RT-PCR) and Capillary electrophoresis technology.The assay endpoint ATG_trAR_XSP1 was analyzed in the positive analysis fitting direction relative to DMSO as the negative control and baseline of activity. […] Furthermore, this assay endpoint can be referred to as a primary readout, because this assay has produced multiple assay endpoints where this one serves a reporter gene function. […]

AR (gene 367) = AR (gene 367) (UniProt P10275); assay: ACEA_AR_agonist_80hr: ACEA Biosciences xCELLigence Real-Time Cell Analysis on Androgen Receptor Agonism for Proliferation (AID 2283783);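 note: hits increase impedance growth signal above DMSO baseline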
In short: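 Proliferation of 22Rv1 prostate cancer cells tracked by electrical impedance, endpoint taken at 80 hours after dosing. Eight-point 1:4 dilutions from 100 uM maximum final, duplicate; testosterone and MG132 as positive controls, assay media as negative.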

chicken Estrogen Receptor (ESR1), ESR1 (gene 396099), sequence (P06212 whole entry, looked up, the tested form may be a part): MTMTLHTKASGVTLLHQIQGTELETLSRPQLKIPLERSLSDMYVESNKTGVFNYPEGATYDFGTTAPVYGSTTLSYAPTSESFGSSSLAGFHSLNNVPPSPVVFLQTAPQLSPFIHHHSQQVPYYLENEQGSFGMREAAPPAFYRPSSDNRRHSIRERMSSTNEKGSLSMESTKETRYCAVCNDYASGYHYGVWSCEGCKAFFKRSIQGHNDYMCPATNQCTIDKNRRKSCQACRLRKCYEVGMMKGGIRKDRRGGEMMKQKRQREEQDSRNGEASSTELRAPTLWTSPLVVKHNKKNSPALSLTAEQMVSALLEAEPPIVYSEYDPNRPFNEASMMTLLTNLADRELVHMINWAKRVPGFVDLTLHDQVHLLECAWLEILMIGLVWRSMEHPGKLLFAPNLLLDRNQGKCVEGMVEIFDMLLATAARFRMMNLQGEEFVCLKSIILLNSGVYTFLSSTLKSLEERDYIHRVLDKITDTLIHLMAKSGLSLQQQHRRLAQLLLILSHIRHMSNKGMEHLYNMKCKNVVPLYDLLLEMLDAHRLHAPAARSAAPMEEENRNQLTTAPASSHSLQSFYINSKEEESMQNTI
AR (gene 367), sequence (P10275 whole entry, looked up): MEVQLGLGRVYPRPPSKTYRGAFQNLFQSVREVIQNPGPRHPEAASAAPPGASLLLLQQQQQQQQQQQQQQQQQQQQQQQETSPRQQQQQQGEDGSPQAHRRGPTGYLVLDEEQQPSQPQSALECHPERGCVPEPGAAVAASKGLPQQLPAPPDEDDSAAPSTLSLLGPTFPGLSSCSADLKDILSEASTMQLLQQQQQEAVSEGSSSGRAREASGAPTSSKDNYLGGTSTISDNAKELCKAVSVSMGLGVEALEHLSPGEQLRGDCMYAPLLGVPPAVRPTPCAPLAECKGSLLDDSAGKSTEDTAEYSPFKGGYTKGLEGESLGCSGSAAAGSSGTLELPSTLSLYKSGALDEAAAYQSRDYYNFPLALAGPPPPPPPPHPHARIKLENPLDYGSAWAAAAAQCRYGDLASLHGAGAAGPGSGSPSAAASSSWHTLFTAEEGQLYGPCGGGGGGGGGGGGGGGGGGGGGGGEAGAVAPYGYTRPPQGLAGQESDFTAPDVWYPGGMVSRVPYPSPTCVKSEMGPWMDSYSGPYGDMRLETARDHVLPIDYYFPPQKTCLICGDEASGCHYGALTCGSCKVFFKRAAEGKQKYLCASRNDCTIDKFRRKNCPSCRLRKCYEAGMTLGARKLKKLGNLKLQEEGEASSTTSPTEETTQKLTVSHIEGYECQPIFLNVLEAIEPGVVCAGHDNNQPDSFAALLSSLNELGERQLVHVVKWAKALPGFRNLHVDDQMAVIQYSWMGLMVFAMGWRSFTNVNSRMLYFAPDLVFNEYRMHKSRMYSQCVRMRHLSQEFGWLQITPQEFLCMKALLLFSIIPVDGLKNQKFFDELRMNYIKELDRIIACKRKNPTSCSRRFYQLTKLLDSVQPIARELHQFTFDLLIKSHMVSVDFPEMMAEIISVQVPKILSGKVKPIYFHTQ
Estrogen receptor (Homo sapiens), sequence (P03372 whole entry, looked up, the tested form may be a part): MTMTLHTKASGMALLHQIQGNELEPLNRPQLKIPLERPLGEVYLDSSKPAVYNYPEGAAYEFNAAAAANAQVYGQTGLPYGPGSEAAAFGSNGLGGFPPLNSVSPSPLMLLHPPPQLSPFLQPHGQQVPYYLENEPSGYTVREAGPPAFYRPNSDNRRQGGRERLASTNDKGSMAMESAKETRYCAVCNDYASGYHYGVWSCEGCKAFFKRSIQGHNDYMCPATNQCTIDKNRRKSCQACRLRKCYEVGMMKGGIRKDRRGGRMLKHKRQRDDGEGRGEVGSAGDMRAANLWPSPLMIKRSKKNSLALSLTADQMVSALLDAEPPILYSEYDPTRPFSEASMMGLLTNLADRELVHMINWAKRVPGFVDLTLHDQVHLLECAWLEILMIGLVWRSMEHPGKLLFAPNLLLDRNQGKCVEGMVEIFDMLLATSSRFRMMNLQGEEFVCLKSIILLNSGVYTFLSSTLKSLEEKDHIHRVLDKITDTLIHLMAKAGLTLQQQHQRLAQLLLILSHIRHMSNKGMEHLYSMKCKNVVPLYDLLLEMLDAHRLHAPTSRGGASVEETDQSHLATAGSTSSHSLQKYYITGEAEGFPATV

Structure (SMILES): C[C@]12CC[C@H]3C(=CCc4cc(O)ccc43)[C@@H]1CCC2=O
- AC50 [1]: 20.2 nM (active)
- AC50 [2]: 13.9 nM (active)
- AC50 [3]: 6.59 nM (active)
- AC50 [4]: 5.94 nM (active)

Structure (SMILES): O=C(c1ccccc1)c1ccc(O)cc1O
- AC50 [1]: 652 nM (active)
- AC50 [2]: 1650 nM (active)
- AC50 [3]: 1550 nM (active)
- AC50 [5]: 3150 nM (active)
- AC50 [4]: 2240 nM (active)
- outcome [6]: inactive

Structure (SMILES): OCC1CCCO1 (configuration not stated)
- AC50 (AR (gene 367)): 585 nM (active)

Structure (SMILES): F[Si-2](F)(F)(F)(F)F
- outcome (AR (gene 367)): inactive
